Results filed as inconclusive are left out. Unmarked numbers belong to inactive results. The source made the active and inactive calls. Calls come from the whole dose curve.
% is set by controls: 0 for no effect and ±100 for the full control effect.

This test in a line: qHTS assay for small molecules that induce genotoxicity in human embryonic kidney cells expressing luciferase-tagged ATAD5 - cell viability (AID 651634). Note: nearly all actives have a fitted effect of over 25% in size. To be noted: HEK293T ATAD5-luc cells viability, CellTiter-Fluor, 15.5 h; series mostly up to 83.3 µM. The source says: National Center for Advancing Translational Sciences [NCATS]
NIH Chemical Genomics Center [NCGC]
U.S. Environmental Protection Agency [EPA]
National Institutes of Environmental Health Sciences [NIEHS]
National Toxicology Program [NTP]
U.S. Food and Drug Administration [FDA]
Enhanced Level of Genome Instability Gene 1 (ELG1; human ATAD5) protein levels increase in response to various types of DNA damage. Using a luciferase reporter-gene tagged with ElG1, a cell-based assay [developed by Kyungjae Myung, NHGRI, NIH] was used to measure the induction of ATAD5 in human embryonic kidney cells (HEK293T). So, increase in luciferase activity can be used to identify the compounds that cause genetic stress. In addition to genotoxicity, these cells were also used to test for cytotoxicity by measuring the protease activity within live cells.
Tox21 Assay Protocol Summary:
For cytotoxicity screening, 2,000 cells in 5 uL/well were dispensed into white, solid-bottom 1536-well plates using a Multidrop Combi (Thermo Scientific) dispenser. Following transfer of 23 nL compound or DMSO vehicle by a pin tool, the plates were incubated 15.5 hr at 37C and 5% CO2. 1 ul CellTiter-Fluor reagent (Promega, Madison, WI) was then added to each plate and following 30 min incubation at 37C, fluorescence intensity was quantified on a ViewLux CCD-based plate reader.
Turning to `CC(=O)OCC(=O)[C@@]1(O)CC[C@H]2[C@@H]3CCC4=CC(=O)C=C[C@]4(C)[C@H]3[C@@H](O)C[C@@]21C`, the compound was called inactive. Turning to `CCCC(=O)CC`, the compound was called inactive. Take `Cc1ccccc1C#N`: the outcome was inactive. `Cc1nnc(C(=O)NC(C)(C)c2nc(C(=O)NCc3ccc(F)cc3)c(O)c(=O)n2C)o1`: the result was inactive. Regarding `CNCCc1ccccn1`, the result was inactive.

On to `CCCCCCCCCCCCCCCC/C=C/C1CC(=O)OC1=O` (stereo not given), for which the outcome was inactive. On the same count and under the same terms, for `CCOC(=O)c1ccc(N(C)C)cc1` the value was “inactive”. The same measure, in the same setting: for `NC[C@H]1O[C@H](O[C@H]2[C@H](O)[C@@H](O[C@H]3O[C@H](CO)[C@@H](O)[C@H](N)[C@H]3O)[C@H](N)C[C@@H]2N)[C@H](N)[C@@H](O)[C@@H]1O` the value was “inactive”. Consider `C/C(=N\O)c1ccc(OCC(=O)N2CCCCC2)cc1`, for which the outcome was inactive. On the same count and under the same terms, to `CCN(CC)CC` belongs “inactive”.

Regarding `CCC(=O)OCCOc1ccccc1`, the compound was called inactive. The same measure, in the same setting: for `CCCc1ccc(O)c(OC)c1` the value was “inactive”; for `O=C(O)Cc1c(Cl)ccc(Cl)c1Cl`, “inactive”. Take `O=Cc1ccccc1S(=O)(=O)O`: the compound was called inactive. Consider `CCCCCCCOC(C)=O`, for which the compound was called inactive. Take `O=S(=O)(O)c1cc(I)c(O)c2ncccc12`: the compound was classed as inactive. For `CCCCCCC(=O)c1ccccc1`, the compound was called inactive. On to `NS(=O)(=O)c1cc2c(cc1C(F)(F)F)NCNS2(=O)=O`, for which the call was inactive. `Cc1ccc(O)c(C(=O)c2ccccc2)c1`: the compound was classed as inactive. Consider `C=CC(=O)OCCOCCOCC`, for which the result was inactive. Take `CCCCCC(=O)CC`: the outcome was inactive. Take `Cc1nc2ccc(Cl)cc2[nH]1`: the result was inactive.

Take `COc1ccc(Cl)cc1C`: the call was inactive.

As for `NNC(=O)OCc1ccccc1`, the call was inactive. The same measure, in the same setting: for `NCC1CCC(C(=O)Oc2ccc(CCC(=O)O)cc2)CC1` (stereo not given) the value was “inactive”; for `CCOC(=O)CC`, “inactive”; for `O=C(OOC(=O)c1ccccc1)c1ccccc1`, “inactive”.

On to `O=C(O)/C=C(\CC(=O)O)C(=O)O`, for which the call was inactive. The same measure, in the same setting: to `N=C(N)N` belongs “inactive”; to `CNC(C)=O`, “inactive”. As to `O=P(O)(O)C(O)(Cc1cccnc1)P(=O)(O)O`, the call was inactive.

As to `CCCCCCCCCCCCCCCCN(C)C`, the activity, negative = cytotoxicity is -13.5% [at 8.08 µM]. Consider `CCCCCCC(O)CO` (stereo not given), for which the result was inactive.

For the compound `C=CCCCCCCCCCCCCCC`, the outcome was inactive. With `c1cc2ccc3ccc4ccc5cccc6c(c1)c2c3c4c56`, the activity, negative = cytotoxicity is 31.3% [at 3.63 µM].

Consider `CN1CCN(C(=O)C2CCCCC2)CC1`, for which the compound was called inactive. As for `CCNC(=O)C(C)OC(=O)Nc1ccccc1` (stereo not given), the outcome was inactive. For `CC(C)(O)c1ccc(C(C)(C)O)cc1`, the outcome was inactive. As to `CC(=O)OC1CCC(C(C)(C)C)CC1` (stereo not given), the compound was called inactive. On the same count and under the same terms, to `COC(=O)C(c1ccccc1Cl)N1CCc2sccc2C1` (stereo not given) belongs “inactive”.

The values are drawn from PubChem BioAssay (Tox21).
